From PubChem BioAssay (Tox21)
Results filed as inconclusive are left out. Active and inactive are the calls of the source. Calls come from the whole dose curve.

Target: Acetylcholinesterase (Homo sapiens) (UniProt P22303)
Test: Acetylcholinesterase (AChE) small molecule antagonists: fluorescence cell-based qHTS assay (AID 1347398); note: nearly all actives have a fitted effect of over 50% in size
Details: SH-SY5Y cells; Potency: AChE activity; outcome: AChE activity; series mostly up to 115 µM; activity change, negative = inhibition: at the top concentration
From the text: National Center for Advancing Translational Sciences [NCATS]
Division of Preclinical Innovation [DPI]
U.S. Environmental Protection Agency [EPA]
National Institutes of Environmental Health Sciences [NIEHS]
National Toxicology Program [NTP]
U.S. Food and Drug Administration [FDA]
Acetylcholinesterase (AChE) is the primary cholinesterase in the body that hydrolyzes a key neurotransmitter, acetylcholine. Inhibition of AChE activity can lead to neurotoxicity. Known inhibitors of AChE include organophosphorous pesticides (OP), chemical warfare agents, drugs, and various phytochemicals.
A homogenous cell-based assay using Amplitetrade mark Fluorimetric Acetylcholinesterase Assay Kit *Green Fluorescence* (AAT Bioquest, Sunnyvale, CA) was used to evaluate the chemicals in the Tox21 10K library that inhibit AChE activity. The assay uses Thiolite Green to quantify the thiocholine produced from the hydrolysis of acetylthiocholine by AChE from the SH-SY5Y cells. AChE can hydrolyze acetylthiocholine to create thiocholine. Thiolite Green is fluorescent when reacting with thiocholine. It has spectral properties similar to those of fluorescein. The fluorescence intensity of Thiolite Green is used to measure AChE activity. Its signal can be easily read by a fluorescence microplate reader at Ex/Em = 490/520 nm.
Tox21 Assay Protocol Summary:
For cell-based AChE assay, 2,000 SH-SY5Y cells in 4 uL/well were dispensed into black, clear-bottom 1536-well plates using a Multidrop Combi (Thermo Scientific) dispenser. The assay plates were incubated overnight at 37 C to allow cells to attach to the wells, followed by the transfer of 23 nL compound or DMSO (vehicle control) by a Pintool station (Wako Automation, CA). The plates were incubated for 30 min at 37 C and 5% CO2, followed by the addition of 4 uL of detection cocktail solution (ThioliteGreen, acetylthiocholine) into each well using Flying Reagent Dispenser (Beckman Coulter, CA) and then following 40 min incubation at room temperature. Fluorescent intensity (Ex/Em = 490/520 nm) was measured using an Envision plate reader (PerkinElmer, MA).
% is set by controls: 0 for no effect and ±100 for the full control effect; potency is the fitted concentration of half-maximal effect.

Acetylcholinesterase (Homo sapiens), sequence (P22303 whole entry, looked up): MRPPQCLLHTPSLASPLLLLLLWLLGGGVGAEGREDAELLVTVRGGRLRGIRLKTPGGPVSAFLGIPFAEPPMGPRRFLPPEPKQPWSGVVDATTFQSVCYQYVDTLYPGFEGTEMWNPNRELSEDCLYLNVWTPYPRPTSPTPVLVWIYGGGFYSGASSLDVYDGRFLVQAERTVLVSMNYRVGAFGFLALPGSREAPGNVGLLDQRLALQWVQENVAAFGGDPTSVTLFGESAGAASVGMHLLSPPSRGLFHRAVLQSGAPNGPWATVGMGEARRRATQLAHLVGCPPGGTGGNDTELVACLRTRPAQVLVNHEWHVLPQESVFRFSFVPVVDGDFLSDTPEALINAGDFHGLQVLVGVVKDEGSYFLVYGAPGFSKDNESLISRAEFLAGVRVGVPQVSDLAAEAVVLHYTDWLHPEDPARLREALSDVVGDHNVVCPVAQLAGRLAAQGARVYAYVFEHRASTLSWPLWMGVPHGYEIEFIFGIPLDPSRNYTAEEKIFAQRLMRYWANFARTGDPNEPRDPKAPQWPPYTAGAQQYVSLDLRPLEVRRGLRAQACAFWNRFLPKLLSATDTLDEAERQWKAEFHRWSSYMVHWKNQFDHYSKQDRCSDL

SMILES	activity change, negative = inhibition	Potency
C=CC(C)(CCC=C(C)C)OC(=O)CC(C)C (stereo not given)	-0.523% (inactive)	
CC1(C)S[C@@H]2[C@H](N=CN3CCCCCC3)C(=O)N2[C@H]1C(=O)O	-6.11% [at 53.7 µM] (inactive)	
C[C@]12CC[C@H]3C(=CCc4cc(O)ccc43)[C@@H]1CCC2=O	-3.17% (inactive)	
COC(C)(C)CC(C)=O	7.26% (inactive)	
CCCCCc1ccc(Cl)cc1	3.51% (inactive)	
C=CN1CCCCCC1=O	1.05% (inactive)	
C=C(C)[C@@H]1CCC2=CCC[C@@H](C)[C@]2(C)C1	-8.32% (inactive)	
CCN(C(=O)N(CC)c1ccccc1)c1ccccc1	-7.8% (inactive)	
BrCCCCCBr	-1.76% (inactive)	
COc1cnc(NS(=O)(=O)c2ccc(N)cc2)nc1	0.0375% [at 53.7 µM] (inactive)	
O=C(O)/C=C/c1ccccc1	0.0058% (inactive)	
C=C(C)C(=O)OCCOCC	0.0342% (inactive)	
c1ccc(-c2nn[nH]n2)cc1	0.235% (inactive)	
CCOC(=O)CC#N	9.26% (inactive)	
Cc1onc(-c2c(Cl)cccc2Cl)c1C(=O)N[C@@H]1C(=O)N2[C@@H]1SC(C)(C)[C@@H]2C(=O)O	6.49% [at 53.7 µM] (inactive)	
CCC(C)(CCC(C)C)C(=O)O (stereo not given)	1% (inactive)	
O=C(N/N=C/c1ccccc1O)c1ccncc1	5.57% [at 53.7 µM] (inactive)	
C=C[Si](C)(C)O[Si](C)(C)C=C	1.53% (inactive)	
CC(CN(C)C)CN1c2ccccc2CCc2ccccc21 (stereo not given)	-13.5% [at 53.7 µM] (inactive)	
Cc1cc(C)c(O)c(C(C)(C)C)c1	-1.42% (inactive)	

SMILES	activity change, negative = inhibition	Potency
C/C=C/C=C/C=O	0.716% (inactive)	
O=C(O)[C@@H]1CSCN1	5.98% [at 53.7 µM] (inactive)	
CCCCCCCC/C=C\CCCCCCCC(=O)OCC	-3.93% (inactive)	
CN1C(C)(C)CCCC1(C)C	1.35% [at 53.7 µM] (inactive)	
O=C(Nc1ccc([N+](=O)[O-])cc1)Nc1ccc([N+](=O)[O-])cc1 (tested in a mixture with another compound)	1.18% [at 53.7 µM] (inactive)	
N#Cc1ccc(C2CCCc3cncn32)cc1 (stereo not given)	-8.52% [at 53.7 µM] (inactive)	
CCC(C)(C)C1CCC(=O)CC1	1.24% (inactive)	
C#C[C@]1(O)CC[C@H]2[C@@H]3CCc4cc(OC5CCCC5)ccc4[C@H]3CC[C@@]21C	0.325% [at 53.7 µM] (inactive)	
CCCC1CCCC(=O)O1 (stereo not given)	-10.2% (inactive)	
OC[C@@H](O)[C@@H](O)CO	4.55% (inactive)	
O=C[C@H](O)[C@@H](O)[C@H](O)[C@H](O)CO	6.74% (inactive)	
CCOC(=N)CC(=O)OCC	2.22% (inactive)	
CCOC(=O)N1CCC(Nc2ccc(Cl)cc2N)CC1	-18.7% [at 53.7 µM] (inactive)	
CCCCCCCCN1CCCC1=O	0.547% (inactive)	
CO[Si](CCC1CCC2OC2C1)(OC)OC (stereo not given)	0.639% (inactive)	
c1ccc(C[P+](c2ccccc2)(c2ccccc2)c2ccccc2)cc1		12.6 µM (active)
NC(=O)Nc1ccccc1	4.82% (inactive)	
CN1[C@@H]2CC[C@H]1CC(OC(=O)C(O)c1ccccc1)C2 (stereo not given in full)	10.3% [at 53.7 µM] (inactive)	
CC(COc1ccccc1)NC(C)C(O)c1ccc(O)cc1 (stereo not given)	-4.69% [at 53.7 µM] (inactive)	
CCCCCCCCCC(C)C=O (stereo not given)	-4.8% (inactive)	
